Source: PubChem BioAssay AID687022 (Broad Institute, 2013)
Screen size: about 1,000 compounds; about 360 (36%) were called active. Only a sample is shown. A number with no mark means an inactive call.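 How the source made its calls: active means Fitted curve of melting temperature shift crosses the 1.0 threshold at or below the sample's highest valid tested concentration; inconclusive means Flat fit with activity 30 to 70, or invalid fit; inactive means Opposite direction, flat within 30, or no crossing.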

The compounds below were run against Fibroblast growth factor 22 (Homo sapiens) (UniProt Q9HCT0) (assay: FGF22 ligand-induced thermal stabilization – biophysical, thermal shift, cherry-pick, FGF22 synaptogenesis inhibitor project, dose response (AID 687022; further: reference of the scale not given here)). Conditions: recombinant FGF22 thermal shift, SYPRO orange melting; series mostly up to 38 µM.
Sequence of Fibroblast growth factor 22 (Homo sapiens) (Q9HCT0 whole entry, looked up): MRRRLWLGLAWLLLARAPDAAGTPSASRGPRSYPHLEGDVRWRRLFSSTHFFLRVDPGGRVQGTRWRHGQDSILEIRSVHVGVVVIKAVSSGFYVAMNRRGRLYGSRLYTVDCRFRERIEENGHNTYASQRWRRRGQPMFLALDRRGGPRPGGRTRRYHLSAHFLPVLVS

Compound	Tm shift activity
O=C(N[C@@H]1C=C[C@@H](CC(=O)N2CCCCC2)O[C@@H]1CO)c1cccc(F)c1	inactive
O=C(c1ccccc1F)N1CC(=O)N2[C@@H](CO)[C@H](c3ccc(-c4ccc(F)cc4)cc3)[C@@H]2C1	inactive
Cc1ccccc1-c1ccccc1[C@@H]1[C@@H](C#N)N(C(=O)c2ccccc2)[C@H]1CO	inactive
CCOC(=O)[C@]12CCCC=C1N(Cc1ccccc1)C(=O)[C@H](CC(=O)NCC1CCCCC1)C2	inactive
O=C(Nc1ccc2c(c1)OCO2)c1cnn2cccnc12	inactive
C[C@H]1CN([C@@H](C)CO)C(=O)c2cc(NC(=O)CCC(F)(F)F)ccc2O[C@H]1CN(C)CC1CC1	inactive
C[C@H]1CN([C@@H](C)CO)C(=O)c2cc(NS(=O)(=O)c3ccccc3)ccc2O[C@@H]1CN(C)C	inactive
C[C@H](CO)N1C[C@H](C)[C@H](CN(C)S(=O)(=O)c2ccc(F)cc2)Oc2ccc(NC(=O)c3ccncc3)cc2C1=O	inactive
COc1cccc(NC(=O)OCCN2CCN(Cc3ccccc3)CCC2=O)c1	inactive
O=C(Cn1[nH]c(=O)c2ccccc2c1=O)Nc1cccnc1	inactive
COc1ccc(Br)cc1S(=O)(=O)Nc1ncccc1C	inactive
Cc1cccnc1NC(=O)CCCN1C(=O)c2ccccc2C1=O	inactive
Cc1ccc(-c2ccc([C@@H]3[C@@H](CO)N4C(=O)CN(C(=O)c5ccc(F)cc5)C[C@H]34)cc2)cc1	inactive
Cc1cc(C(=O)O/N=C(\N)c2ccncc2)ccc1[N+](=O)[O-]	inactive
Cc1ccc(-n2c(O)c(C=NC3CCS(=O)(=O)C3)c3ccccc3c2=O)cc1C (centres undefined)	inactive
COCC(=O)NC[C@H]1[C@H](c2ccc(C3=CCCC3)cc2)[C@@H](CO)N1C(C)=O	inactive
C[C@H]1CN([C@@H](C)CO)C(=O)c2cc(NC(=O)Cc3ccccc3)ccc2O[C@H]1CN(C)Cc1ccc2c(c1)OCO2	inactive
COc1cc(OC)cc(C(=O)Nc2nc3ccc(S(C)(=O)=O)cc3s2)c1	inactive
Cc1ccc(S(=O)(=O)Nc2ccc3c(c2)C(=O)N([C@@H](C)CO)C[C@@H](C)[C@@H](CN(C)C)O3)cc1	inactive
C[C@@H]1CN([C@H](C)CO)S(=O)(=O)c2ccc(C#CC3CC3)cc2O[C@H]1CN(C)C(=O)c1ccncc1	inactive
CC(C)(CNCc1ccccc1)NS(=O)(=O)c1ccc(Cl)cc1	inactive

Compound	Tm shift activity
CCCCNC(=O)c1onc(CSc2ccc(C(C)C)cc2)c1C(=O)O	0.765% [at 5 µM]
Cc1noc(C)c1S(=O)(=O)N(C)C[C@H]1Oc2ccc(NS(=O)(=O)c3cccs3)cc2C(=O)N([C@@H](C)CO)C[C@H]1C	inactive
COc1ccc(Nc2nnc(-c3ccncc3)s2)cc1Cl	inactive
CO[C@H](CN(C)S(=O)(=O)c1cccc(Cl)c1)[C@H](C)CN([C@@H](C)CO)S(=O)(=O)c1cccc(Cl)c1	inactive
C[C@@H]1CN([C@@H](C)CO)C(=O)c2cccc(NC(=O)C3CC3)c2O[C@H]1CN(C)Cc1ccncc1	inactive
O=C(C[C@@H]1C=C[C@H](NC(=O)Nc2cc(F)ccc2F)[C@H](CO)O1)Nc1ccc(-c2ccccc2)cc1	inactive
CCC(=O)N(NC1=NS(=O)(=O)c2ccccc21)S(=O)(=O)c1ccc(C)cc1	inactive
CC(C)(C)NC(=O)CN(C(=O)CNS(=O)(=O)c1ccc(Cl)cc1)c1ccc2c(c1)OCCO2	inactive
O=[N+]([O-])c1cccc(S(=O)(=O)Nc2ccc(S(=O)(=O)Nc3nccs3)cc2)c1	inactive
O=[N+]([O-])c1ccc(Cl)c(S(=O)(=O)Nc2ccc(S(=O)(=O)N3CCOCC3)cc2)c1	inactive
CC(=O)c1ccc(NS(=O)(=O)c2ccc(N)cc2)cc1	inactive
CC(=O)c1sc(NC(=O)c2cc(=O)c3ccccc3o2)nc1C	inactive
CCOc1ccc(N(CC(=O)NCCSc2ccccn2)S(=O)(=O)c2ccc(Cl)cc2)cc1	inactive
N#C[C@@H]1[C@H](c2ccc(-c3cccnc3)cc2)[C@H](CO)N1C(=O)Nc1ccc(F)cc1	inactive
CC(C)C#Cc1cnc2c(c1)C(=O)N([C@H](C)CO)C[C@H](C)[C@H](CN(C)C(=O)c1cnccn1)O2	inactive
Cc1noc(C)c1NC(=O)Nc1ccc2c(c1)CC(=O)N([C@@H](C)CO)C[C@H](C)[C@@H](CN(C)Cc1ccc3c(c1)OCO3)O2	inactive
CC(C)NC(=O)Nc1ccc2c(c1)C(=O)N([C@H](C)CO)C[C@H](C)[C@@H](CN(C)C(=O)NC(C)C)O2	inactive
COc1cccc(NC(=O)N2C[C@H](O)COC[C@@H]3O[C@@H](CC(=O)NC4CCC4)CC[C@H]32)c1	inactive
COc1ccc(CCNS(=O)(=O)CCNC(=O)c2ccc3c(c2)OCO3)cc1	inactive
CSc1ccc(C(=O)NCC2CCN(C(=O)C(=O)c3cc4ccccc4o3)CC2)cc1	inactive
C/C(CC(=O)Nc1cccc(Cl)c1Cl)=N\NC(=O)C(=O)NC1CCCCC1	inactive

Compound	Tm shift activity
O=C(CC1CC1)N1CC2(C1)[C@H](c1ccccc1)[C@H](CO)N2C(=O)c1cnccn1	inactive
COCC(=O)Nc1ccc2c(c1)OC[C@@H](C)N(C)C[C@H](C)[C@@H](OC)CN(C)C2=O	inactive
Cc1ccc(N(C(=O)c2csnn2)C(C(=O)NC2CCCC2)c2ccccn2)c(C)c1 (centres undefined)	inactive
O=C(C1CCCC1)N1CC2(C1)[C@H](c1ccccc1)[C@@H](CO)N2CC1CC1	inactive
C[C@H]1CN([C@@H](C)CO)C(=O)c2cc(C3=CCCC3)cnc2O[C@H]1CN(C)C(=O)CN(C)C	inactive
Cc1cc(C(=O)Nc2cccc3c2O[C@@H](CN(C)C(=O)NC2CCCCC2)[C@@H](C)CN([C@H](C)CO)C3=O)n(C)n1	inactive
Nc1n[nH]c(=S)n1/N=C1/C(=O)Nc2ccccc21	inactive
O=C(COC(=O)CCCOc1ccc(Cl)cc1Cl)NCc1ccccc1	inactive
Cc1ccc(NC(=O)COC(=O)Cn2cnc3c2c(=O)n(C)c(=O)n3C)cc1F	inactive
O=C(NCC[C@@H]1CC[C@@H](NS(=O)(=O)c2ccccc2)[C@@H](CO)O1)c1ccc2c(c1)OCO2	inactive
COCC(=O)N(C)C[C@@H]1Oc2cc(C#C[C@H](C)O)ccc2S(=O)(=O)N([C@@H](C)CO)C[C@H]1C	inactive
CC(C)(CNS(=O)(=O)c1ccc2c(c1)OCCO2)N1CCOCC1	inactive
Cn1c(=O)[nH]c(=O)c2c1nc(SCC(O)CO)n2CCCc1ccccc1 (centres undefined)	inactive
Cc1[nH]c2ccccc2c1C(=O)C(=O)NCCOc1ccccc1	inactive
O=[N+]([O-])c1ccc(/C=N/Nc2ccc3ccccc3c2)o1	inactive
CCOC(=O)[C@@H]1[C@H]2COc3cc(OC)ccc3[C@H]2N2C(=O)N(c3ccc(C)cc3)C(=O)[C@]12C	inactive
C[C@H](CO)N1C[C@H](C)[C@@H](CN(C)C(=O)Nc2cccc3ccccc23)Oc2c(NS(C)(=O)=O)cccc2C1=O	inactive
C[C@H]1CN([C@@H](C)CO)C(=O)c2cc(NC(=O)c3ccncc3)ccc2O[C@@H]1CN(C)S(=O)(=O)c1cn(C)cn1	inactive
C[C@H]1CN([C@@H](C)CO)C(=O)c2cc(NS(=O)(=O)c3ccccc3)ccc2O[C@@H]1CN(C)Cc1ccc(C(=O)O)cc1	inactive
CCCCn1cnc2c(SCc3cccc(F)c3)nc(N)nc21	inactive
O=C(COc1ccccc1)NCC(=O)NC1CCCCC1	inactive

Compound	Tm shift activity
O=C(C[C@@H]1CC[C@@H](NC(=O)Nc2cc(F)ccc2F)[C@H](CO)O1)NCCCN1CCOCC1	inactive
CCOC(=O)Cn1c2ccccc2n2nc(CCC(=O)O)c(=O)nc12	inactive
COCC(=O)N1C[C@@H]2[C@H](c3ccccc31)[C@H](CO)N2C(=O)c1ccccc1F	inactive
COc1ccccc1S(=O)(=O)N(C)C[C@@H]1Oc2cc(C#CCC(C)C)ccc2S(=O)(=O)N([C@@H](C)CO)C[C@H]1C	inactive
O=C(C[C@H]1C[C@@H]2c3cc(NC(=O)NC4CCCC4)ccc3O[C@@H]2[C@H](CO)O1)NCc1ccc2c(c1)OCO2	inactive
CCCNC(=O)COCc1cc(-c2ccc3c(c2)OCO3)on1	inactive
O=C(COC(=O)CSc1ccc([N+](=O)[O-])cc1)NCCC1=CCCCC1	inactive
O=C(NCC[C@@H]1CC[C@H](NC(=O)C2CCOCC2)[C@H](CO)O1)Nc1ccc(Cl)cc1	inactive
COc1ccc(/C=N/NC(=O)c2cccc([N+](=O)[O-])c2)cc1OC	inactive
Cc1c(/C=N\NC(=O)c2cccc(F)c2)cnn1C	inactive
CC(=O)Nc1ccc(C(=O)N/N=C/c2cc(Br)cc(Br)c2O)cc1	inactive
O=C(N/N=C/c1c[nH]c2ccccc12)c1ccc2c(c1)OCCO2	inactive
Cc1nn(-c2ccccc2)c(Cl)c1/C=N/NC(=O)c1cccnc1	inactive
COc1ccc(NS(=O)(=O)c2cccc(C(=O)NN=Cc3ccc(OC)c(O)c3)c2)cc1	inactive
CC1CC(CC(=O)NC(=S)Nc2ccccc2Cl)C(=O)O1 (centres undefined)	inactive
CNC[C@H]1Oc2ccc(NC(=O)Cc3cn(C)c4ccccc34)cc2C(=O)N([C@H](C)CO)C[C@H]1C	inactive
COc1ccc(S(=O)(=O)N(C)C[C@@H]2Oc3ccc(NC(=O)Nc4ccccc4)cc3CC(=O)N([C@H](C)CO)C[C@@H]2C)cc1	inactive
COc1ccccc1C(=O)NNC(=O)c1ccc(NC(=O)c2ccccc2)cc1	inactive
CC(=O)Oc1ccc(C(=O)Nc2ccccc2C(=O)N2CCCCC2)cc1	inactive
CCCN(C)C[C@H]1Oc2cc(C#Cc3cccnc3)ccc2S(=O)(=O)N([C@H](C)CO)C[C@@H]1C	inactive
C[C@@H]1CN([C@@H](C)CO)C(=O)c2cccc(NC(=O)c3ccc(-c4nccs4)cc3)c2O[C@@H]1CN(C)C	inactive
